CYP2C9 act = human CYP2C9 activators, primary screen, biochemical, luminescence | Cytochrome P450 2C9 (Homo sapiens), P11712 | recombinant CYP2C9, luciferin-H conversion; active compounds read high; factor 1 = untreated enzyme, 0 = blocked | activation factor at 5 µM | 1.4% of 96,000 active;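 active = activation factor of 2 or more for CYP2C9 at a 5 µM dose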;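 note: 0 = sulfaphenazole-blocked wells and 1 = vehicle-only wells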
CYP2C19 act = human CYP2C19 activators, primary screen, biochemical, luminescence. Cytochrome P450 2C19 (Homo sapiens), P33261. recombinant CYP2C19, luciferin-H EGE luminescence; active compounds read high; 0 = fully inhibited enzyme, 1 = untreated enzyme. activation factor at 5 µM. 96,000 tested, under 10 active. AID 1025, 2008;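 active = activation factor of at least 2 at 5 µM in the primary screen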;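 note: 0 = wells with 2.5 mM tranylcypromine and 1 = vehicle-only wells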
sEH inh = soluble epoxide hydrolase inhibitors, primary screen, biochemical, human sEH | Bifunctional epoxide hydrolase 2 (Homo sapiens), P34913 | recombinant human sEH enzymatic activity assay | inhibition, % at 2 µM | 0.34% of 91,000 active; in the data active = inhibition above about 80%
Target sequence (P34913 whole entry, looked up): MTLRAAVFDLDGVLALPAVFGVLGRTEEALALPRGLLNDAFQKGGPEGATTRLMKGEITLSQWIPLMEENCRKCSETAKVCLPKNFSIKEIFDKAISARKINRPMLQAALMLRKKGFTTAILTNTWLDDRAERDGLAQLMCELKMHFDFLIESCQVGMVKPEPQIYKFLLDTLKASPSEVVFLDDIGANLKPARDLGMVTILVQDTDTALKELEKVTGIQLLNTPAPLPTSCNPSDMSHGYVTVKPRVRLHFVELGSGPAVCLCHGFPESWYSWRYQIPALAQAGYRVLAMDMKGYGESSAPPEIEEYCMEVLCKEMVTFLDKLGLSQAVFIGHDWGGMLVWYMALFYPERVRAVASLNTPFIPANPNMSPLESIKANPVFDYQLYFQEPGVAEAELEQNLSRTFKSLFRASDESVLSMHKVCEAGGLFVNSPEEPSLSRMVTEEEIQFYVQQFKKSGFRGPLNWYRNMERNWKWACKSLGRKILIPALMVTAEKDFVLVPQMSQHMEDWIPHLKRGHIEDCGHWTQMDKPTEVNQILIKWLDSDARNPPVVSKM
sEH activator = soluble epoxide hydrolase activators, primary screen, biochemical, human sEH | purified human sEH enzymatic activity, activator screen | 0.04% of 91,000 active | activation, % at 2 µM | Bifunctional epoxide hydrolase 2 (Homo sapiens), P34913; in the data active = activation above about 37%
CYP2C19 inhib = blockers of cytochrome P450 2C19 activity – biochemical, luminescence, ADME assay, primary screen | inhibition, % at 5 µM | CYP2C19 Supersomes, luciferin-H EGE luminescence, 30 min | 21% of 96,000 active;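 active = CYP2C19 inhibition above a set limit at 5 µM in the primary screen, cut at about 50% in these data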;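 note: plate controls were negative control wells for no effect and 2.5 mM tranylcypromine positive control for full effect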
CYP2C9 inh = blockers of cytochrome P450 2C9 activity – biochemical, luminescence, ADME assay, primary screen | P11712 | CYP2C9 Supersomes, luciferin-H conversion | 20% of 96,000 active | inhibition, % at 5 µM;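 active = blocking of liver enzyme CYP2C9 beyond about 50% at 5 µM, limit read from the data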
* marks the source's active call; other numbers are inactive results; x = not tested or not shown. In the library only some 27% were active in any assay of this set; here they are far more common.

SMILES | CYP2C9 act | CYP2C19 act | sEH inh | sEH activator | CYP2C19 inhib | CYP2C9 inh
CCOC(=O)c1c(NC(=O)CCN2C(=O)c3ccccc3C2=O)sc(C(=O)OC(C)C)c1C | 0.4 | 0.8 | -26.7 | 29.2 | 22.6 | 60.0*
c1ccc(-c2ncnc3nc4n(c23)CCC4)cc1 | 1 | 1 | 2.6 | 0.3 | -2.3 | 1.4
COCCOc1ccc(C(F)(F)F)cc1Nc1nc2ccccc2o1 | 0.6 | 0.7 | x | x | 30.5 | 38.5
CC1(C)Cc2c(c(-c3ccccc3)[nH]c(=O)c2C#N)CO1 | 1.1 | 0.4 | -7.4 | 6.0 | 55.0* | -8.4
Cc1nn(C(C)(C)C)c(OC(=O)c2cccs2)c1Sc1ccccc1 | 0.3 | 0.7 | -11.3 | 8.1 | 33.2 | 65.1*
COCc1nnc(NC(=O)c2cc(Cl)ccc2OC)s1 | 1.3 | 1.1 | -1.1 | 0.5 | -7.5 | -26.4
CCN(CC)S(=O)(=O)c1ccc(NC(=O)Cn2c(=O)sc3ccccc32)cc1 | 0.3 | 1.1 | 33.6 | -32.8 | -6.7 | 70.4*
O=C(N/N=C/c1ccc(-c2ccc(S(=O)(=O)Nc3ncccn3)cc2)o1)c1cc2ccccc2cc1O | 0.2 | 0.7 | -3.5 | 1.4 | 30.3 | 80.9*
O=C(Nc1ccccc1C(=O)NCc1ccco1)c1ccco1 | 0.3 | 0.6 | x | x | 36.5 | 70.9*
Cn1c(Cn2nnc3ccccc32)nnc1SCC(N)=O | 1.2 | 1.2 | x | x | -20.3 | -19.4
O=C(Nc1ccccc1C(=O)O)c1cncc(Br)c1 | 0.4 | 1.1 | -8.0 | 7.4 | -13.4 | 60.3*
CCOC(=O)N1CCN(Cc2nc3c(c(=O)[nH]c(=O)n3C)n2Cc2cc(C)ccc2C)CC1 | 0.3 | 0.7 | 7.3 | -3.8 | 28.5 | 71.6*
CC(C)(C)SCCNC(=O)CN(c1ccc(F)c(Cl)c1)S(C)(=O)=O | 0.9 | 1.1 | -5.5 | 8.5 | -5.4 | 8.6
CN(/N=C/c1ccncc1)C1=NS(=O)(=O)c2ccccc21 | 0.7 | 0.5 | -4.7 | 4.6 | 54.9* | 33.0
CCCCc1nc(NCc2ccccc2)c(C#N)c2c1COC(C)(C)C2 | 0.7 | 1 | 1.3 | -4.7 | 2.2 | 28.5
CCN1C(=O)c2cccc3c(S(=O)(=O)NCc4cccnc4)ccc1c23 | 0.8 | 1 | 16.6 | -13.9 | 2.5 | 19.9
CCOC(=O)c1cc(C(C)=O)c(=O)n(C)c1N | 0.9 | 0.9 | x | x | 5.8 | 11.9
O=C(Cn1c(=O)sc2ccccc21)Nc1ccccc1C(=O)O | 0.2 | 1.1 | 2.1 | -0.8 | -12.6 | 85.0*
CCCn1c(SCc2nc3sc(C)c(C)c3c(=O)[nH]2)nc2ccccc2c1=O | 0.3 | 0.6 | x | x | 36.9 | 66.0*
O=C(CN(C(=O)Cn1nnc(-c2cccs2)n1)c1ccc2c(c1)OCCO2)NCc1ccccc1 | 0 | 0.4 | 3.5 | 0.1 | 59.5* | 95.7*
CN(C)C(=O)CSc1nnc([C@H](Cc2c[nH]c3ccccc23)NC(=O)OC(C)(C)C)o1 | 0.9 | 0.9 | x | x | 10.3 | 13.4
COc1cc(NC(=O)Cn2c(-c3cncs3)nc3ccccc32)cc(OC)c1OC | 0.4 | 0.7 | 14.6 | -12.2 | 29.6 | 56.1*
Cc1ccc(NC(=O)O/N=C2\CCCCC2c2ccc([N+](=O)[O-])cc2[N+](=O)[O-])cc1 (stereo unspecified) | 0.2 | 0.6 | 5.2 | -6.4 | 40.7 | 82.1*
CC(C)n1cc(NC(=O)c2cc(-c3ccccc3)on2)cn1 | 0.7 | 0.7 | -4.5 | 4.4 | 28.6 | 26.4
O=C(CC1SC(=NC2CCCCC2)NC1=O)Nc1ccccc1 (stereo unspecified) | x | x | -22.9 | 20.9 | x | x
SMILES | CYP2C9 act | CYP2C19 act | sEH inh | sEH activator | CYP2C19 inhib | CYP2C9 inh
Cc1ccc(C(=O)C2=C(O)C(=O)N(CCCN(C)C)C23C(=O)N(C)c2ccccc23)o1 (stereo unspecified) | 1.1 | 0.9 | x | x | 8.8 | -7.8
CCCOc1ccc(C(=O)NCc2ccco2)cc1 | 0.8 | 0.8 | 3.6 | -4.8 | 24.2 | 20.0
CCC(=O)Nc1nnc(C(C)(C)C)s1 | 1 | 1 | -5.1 | 4.5 | -1.3 | -3.6
C=CCn1c(N2C(=O)CC(Cc3ccccc3)C2=O)nc2ccccc21 (stereo unspecified) | 1 | 0.2 | 24.8 | -27.3 | 79.3* | -2.8
Nc1c2c(nc3ccccc13)CCC2 | x | x | -26.2 | 25.4 | x | x
CCOC(=O)c1ccc(NC(=O)NC2CCN(CC(=O)NCc3ccc4c(c3)OCO4)CC2)cc1 | 0.9 | 1 | 49.4 | -50.4 | 3.5 | 9.7
O=C(COC(=O)Cc1ccsc1)NCC12CC3CC(CC(C3)C1)C2 | 0.6 | 0.4 | 17.4 | -18.8 | 58.9* | 36.6
CCC(CO)NCc1ccc2c(c1)n(C)c(=O)n2C (stereo unspecified) | 1.1 | 1.1 | x | x | -11.3 | -11.0
CCc1ccc(-c2nn(-c3ccccc3)cc2C2SCC(=O)N2Cc2ccco2)cc1 (stereo unspecified) | 0.3 | 0.6 | 1.6 | -4.5 | 44.0 | 67.4*
O=S(=O)(Nc1ccc(S(=O)(=O)Nc2nccs2)cc1)c1ccc2c(c1)OCCO2 | 0.3 | 1.1 | -8.4 | 10.1 | -8.1 | 67.2*
CCOC(=O)Nc1ccc(S(=O)(=O)NCc2ccccc2)cc1 | 0.9 | 0.8 | 7.2 | -6.6 | 19.1 | 7.1
COc1ccc(COC(=O)c2nc3nc(C)cc(C)n3n2)cc1F | 1.1 | 0.6 | x | x | 35.7 | -12.9
CCCS(=O)(=O)C(=C(Nc1ccc(OC)cc1)Nc1ccc(OC)cc1)S(=O)(=O)CCC | 1 | 1.1 | -2.5 | 1.8 | -14.6 | -4.9
COc1ccc2nc3c(cc2c1)c(NC(=O)c1cccs1)nn3CC(C)C | 0.1 | 0.2 | -20.5 | 17.7 | 77.6* | 93.4*
Cc1ccc(O)c(-c2cc(C(=O)Nc3ccc(S(=O)(=O)N4CC(C)OC(C)C4)cc3)[nH]n2)c1 (stereo unspecified) | 0.8 | 1 | -2.2 | 2.7 | -2.5 | 23.1
CC(C)Nc1nc(Cl)nc(NNC(=O)C(C)Oc2ccccc2)n1 (stereo unspecified) | 0.8 | 0.6 | -3.6 | 3.5 | 40.1 | 24.4
CCCCc1cc(=O)oc2cc(OCc3nn[nH]n3)c(Cl)cc12 | 0.2 | 0.6 | -3.4 | 0.7 | 43.8 | 80.3*
O=C(Nc1nccs1)c1ccc(COc2ccccc2Br)o1 | 0.1 | 0.1 | -8.5 | 10.7 | 88.1* | 90.6*
COc1ccc(N2C(=O)CCC(C(=O)NCc3cccnc3)C2c2ccc(OC)c(OC)c2)cc1 (stereo unspecified) | 0.8 | 0.8 | 15.7 | -19.3 | 18.8 | 15.7
Cc1ccc(-n2nnnc2SCn2nnc3ccccc3c2=O)c(C)c1 | 1.7 | 0.7 | -1.8 | 3.8 | 30.2 | -65.9
CCOc1ccccc1NS(=O)(=O)c1c(C)noc1C | 0.3 | 0.3 | -6.5 | 10.6 | 74.7* | 71.0*
N#Cc1c(NCCCO)nc(NCc2ccccc2)c2c1CCN(Cc1ccccc1)C2 | 0 | 0.6 | 0.3 | 0.4 | 43.7 | 99.9*
CC(C)CCNC(=O)COc1ccc2c3c(c(=O)oc2c1)CCC3 | 0.8 | 1.1 | 15.6 | -16.0 | -5.4 | 23.8
COc1ccc(Cn2c(CCC(=O)NCc3ccco3)nc3cccnc32)cc1 | 0.7 | 0.7 | 4.8 | -7.5 | 28.8 | 26.5
CSc1nc(-c2ccccc2)[nH]c(=S)c1C(C)=O | 0.5 | 0.8 | -5.4 | 2.5 | 19.8 | 54.7*
CCN(CC)C(=O)CSc1nc(N)c(C#N)c(-c2cccs2)c1C#N | x | x | 5.3 | -4.2 | x | x
